# Source: PubChem (National Center for Advancing Translational Sciences (NCATS))
# The full list was thinned out, with hits kept by preference.
# Giardia FBPA inh: qHTS Assay for Inhibitors of Fructose-1,6-bisphosphate Aldolase from Giardia Lamblia; A8B2U2; Potency, µM (highest dose often 59.6 µM), most hits filed as inhibitors; actives 0.71% (n = 290,000); purified Giardia FBPA; note: nearly all actives have a fitted effect of over 55% in size
#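 40 nM FBPA preincubated 10 min at RT with compound (up to 57.5 uM final), then substrate plus GAPDH/TPI/NAD/arsenate coupling and diaphorase/resazurin added. Fluorescence read after 20 min at RT, 525/598 nm.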
# LmPK inhibitor: qHTS Assay for Inhibitors of Leishmania Mexicana Pyruvate Kinase (LmPK) | Q27686 | purified LmPK, Kinase-Glo ATP luminescence, 1 h | Potency, µM (titrated, usually from 57.5 µM), hits mostly inhibitors | actives 0.37% (n = 290,000) | AID 1721, 2009
# Target sequence (Q27686 whole entry, looked up): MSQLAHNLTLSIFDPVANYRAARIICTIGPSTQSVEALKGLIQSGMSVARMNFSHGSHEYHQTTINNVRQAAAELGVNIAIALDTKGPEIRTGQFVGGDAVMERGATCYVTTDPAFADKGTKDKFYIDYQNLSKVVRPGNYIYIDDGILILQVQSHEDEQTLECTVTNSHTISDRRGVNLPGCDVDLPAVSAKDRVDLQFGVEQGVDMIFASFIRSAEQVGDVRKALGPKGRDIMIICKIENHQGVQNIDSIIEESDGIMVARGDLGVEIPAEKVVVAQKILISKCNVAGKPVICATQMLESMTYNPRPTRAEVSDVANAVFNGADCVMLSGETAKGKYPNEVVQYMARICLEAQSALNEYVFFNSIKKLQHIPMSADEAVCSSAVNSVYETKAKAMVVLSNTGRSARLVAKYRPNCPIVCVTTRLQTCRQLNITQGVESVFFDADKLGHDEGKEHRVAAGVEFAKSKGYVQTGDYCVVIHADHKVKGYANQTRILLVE
#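 Purified LmPK (0.1 nM) with 0.5 mM PEP and 0.1 mM ADP in imidazole buffer pH 7.2 with MgCl2/KCl, 1 h at room temperature. ATP formed was read by luciferase luminescence and normalized to no-enzyme and uninhibited controls.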
# CHX counter: Cycloheximide Counterscreen for Small Molecule Inhibitors of Shiga Toxin. cell reporter, cycloheximide protein synthesis inhibition counterscreen. max response, %. actives 12% (n = 300,000); in the data active = max response mostly above about 13%, no sharp cut-off; inactive = mostly below about 14%; note: read at 38.3 µM for the half of the compounds with a filed dose
# Shiga toxin inh: A qHTS for Small Molecule Inhibitors of Shiga Toxin | actives 9.2% (n = 290,000) | inhibition, % at 38.7 µM | Vero cells, Shiga toxin protein synthesis inhibition reporter | AID 2315, 2010; in the data active = inhibition mostly above about 28%, no sharp cut-off; inactive = mostly below about 43%
# Sm TGR inh: qHTS Assay for the Inhibitors of Schistosoma Mansoni Peroxiredoxins | actives 3% (n = 360,000) | Schistosoma mansoni thioredoxin glutathione reductase (TGR), Q962Y6 | purified TGR, DTNB reduction, TNB absorbance 405 nm | Potency, µM (highest dose often 114 µM), hits mostly inhibitors | AID 485364, 2010; note: nearly all actives have a fitted effect of over 60% in size
#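 Kinetic colorimetric format: TGR-catalysed, NADPH-driven DTNB reduction monitored via TNB absorbance. Enzyme dispensed at 20 nM; compound exposure 15 min at room temperature before reaction start.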
# Tb PYK inh: qHTS of Trypanosoma Brucei Inhibitors | pyruvate kinase (Trypanosoma brucei), Q57TT1 | TbPYK enzyme, Kinase-Glo Plus ATP luminescence, 45 min | Potency, µM (titrated, usually from 76.8 µM), most hits filed as inhibitors | actives 0.12% (n = 410,000) | AID 624173, 2012; note: nearly all actives have a fitted effect of over 50% in size
#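 Activity of T. brucei pyruvate kinase was followed by Kinase-Glo Plus luminescence after the enzyme reacted 45 min at room temperature with 130 uM ADP (final) and substrate. Test compounds were added before ADP at multiple concentrations.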
# Numbers stand for hits; – = inactive; ? = inconclusive; · = no result given; + = active, no number; [ ] = remark or other dose. Unless noted, calls come from the whole dose curve; as a rule, active = well fitted curve in the direction sought with a large enough effect; inconclusive = small, poorly fitted or top-dose-only effect, or another doubt; inactive = no such curve, though single readings can be large; an effect the other way counts as inactive or inconclusive.
SMILES,Giardia FBPA inh,LmPK inhibitor,CHX counter,Shiga toxin inh,Sm TGR inh,Tb PYK inh
CC1CC(C)(C)Nc2ccc(N=O)cc21 (stereo not given),?,–,50.7,78.6,14.1µM,–
Cc1ccc(S(=O)(=O)Nc2c(O)c3ccccc3oc2=O)cc1,–,–,–,–,–,–
Cc1ccc(NC(=O)c2cccc(S(=O)(=O)Nc3c(C)n(C)n(-c4ccccc4)c3=O)c2)cc1C,·,·,·,·,·,–
O=C(NCc1ccco1)c1nc2nc(-c3cccs3)cc(C(F)(F)F)n2n1,–,–,–,–,32µM,–
COc1ccc(S(=O)(=O)N(CC(=O)Nc2ccccc2Br)Cc2ccccc2)cc1,·,·,·,·,–,–
COC(=O)Cn1ncc(N(C)Cc2ccccc2)c(Cl)c1=O,–,–,41,72,–,–
N#Cc1cc2cc3c(cc2nc1SCC(=O)N1CCOCC1)OCO3,–,–,28.3,83.1,–,–
COc1cc(CO)ccc1OCC(=O)Nc1ccc(Br)cc1,–,–,21,96,·,–
COc1cccc(C(=O)NCCSc2ccc(F)cc2)c1,–,–,39,57,–,–
CC(=O)OC[C@@H]1O[C@@H](O/N=C2/C[C@@H](O)[C@@H](O)[C@@H]3[C@@H]4C(=O)N(C5CCCCC5)C(=O)[C@H]4CC[C@H]23)[C@H](OC(C)=O)[C@H](OC(C)=O)[C@@H]1OC(C)=O,–[12.9 µM],·,·,·,·,·
O=c1cc(NC2CCCCC2)c2ccccc2o1,–,–,–,–,–,–
O=C(O)CCc1ccc(-c2ccc(Br)cc2)n1-c1ccc(O)cc1,–,–,–,–,28µM,–
COc1cc(OC)cc(C(=O)Nc2ccc(CN3CCCCC3)cc2)c1,–,–,–,–,–,–
CCc1ccc(S(=O)(=O)Nc2nccs2)cc1,?,–,–,–,–,–
O=C(c1ccco1)n1c(=S)nc2ccccn21,?,14.1µM,68.1,115.3,50.1µM,–
O=C(CN1Cc2ccccc2C1=O)Nc1cc(F)ccc1F,·,·,·,·,–,–
COc1ccc(NC(=S)N/N=C/c2ccc(F)c(F)c2)cc1,–,–,20,41,–,–
CCOC(=O)C(Cc1ccccc1)NC(=O)Cn1nnc(-c2ccc(SC)cc2)n1 (stereo not given),–,–,–,–,–,–
CCS(=O)(=O)n1nc(-c2ccc(C)cc2)nc1N,–,–,9.4,–,–,–
COc1ccc(CC(=O)Nc2cccc(C(=O)O)c2C)cc1,–,–,15.3,–,–,–
CCc1c(C(=O)N/N=C/c2cccs2)nnn1-c1nonc1N,–,–,23,45,–,–
O=C(CC(c1ccccc1O)N1CCCCC1)N1CCCCC1 (stereo not given),–,–,41,35,–,·
CC(/C=C/c1ccc(N(C)C)cc1)=N\N=C1\NC(=O)CC(C(=O)Nc2ccccc2)S1 (stereo not given),–,–,49,63,–,–
O=C(Nc1ccc(C(F)(F)F)cn1)Nc1cccs1,–,–,26,35,–,–
CC12CCC=CC1C(c1ccc3ccccc3c1)N(Cc1ccccc1)C2=O (stereo not given),–,·,–,–,·,·
SMILES,Giardia FBPA inh,LmPK inhibitor,CHX counter,Shiga toxin inh,Sm TGR inh,Tb PYK inh
CCOCc1cc(CN2CCN(c3cccc(C(F)(F)F)c3)CC2)c(O)c2ncccc12,·,·,·,·,–,–
Cc1ccc(CNC(=O)CSc2ncn[nH]2)cc1,–,–,–,–,–,–
Cc1ccnc(NC(=O)CCNC(=O)c2ccc(Br)cc2)c1,·,·,·,·,·,–
CCn1c(=O)c2c(n3c(=S)[nH]nc13)-c1ccccc1CC21CCCCC1,–,14µM,–,–,–,?
CCOC(=O)c1c(NC(=O)CSc2cn(CCNC(=O)c3ccc(OC)c(OC)c3)c3ccccc23)sc2c1CCC2,·,·,·,·,–,–
Cc1c(NC(=O)c2ccccc2NS(=O)(=O)c2ccc(Br)cc2)c(=O)n(-c2ccccc2)n1C,–[12.9 µM],–,–,–,–,–
COC(=O)C1=C(C)N(CCc2ccc(OC)c(OC)c2)C(=O)/C1=C\c1ccc(O)cc1,?,–,–,–,28.2µM,–
CC(C)(C)OC(=O)N1CCC(c2c(C(=O)N3CCN(c4ccccc4F)CC3)cnn2-c2ccccc2Cl)CC1,·,·,·,·,–,–
Cc1ccc(S(=O)(=O)NN2C(=O)c3ccccc3NC2c2ccccc2)cc1 (stereo not given),–,–,24,98,–,–
Cn1cnc(S(=O)(=O)N2CCC(C(=O)N3CCN(c4ccc(Cl)cc4)CC3)CC2)c1,·,·,·,·,–,–
C[N+](C)(CCCOc1ccccc1)c1ccccc1,–,·,·,·,·,·
CCOc1ccc(-n2c(=O)c3c(C)c(C)sc3n(Cc3c(F)cccc3Cl)c2=O)cc1,·,·,·,·,–,–
O=C(C[n+]1ccc(-c2cc(C(=O)Nc3cccc(C(F)(F)F)c3)c3ccccc3n2)cc1)c1cccc([N+](=O)[O-])c1,–,?,–,–,45µM,–
C[C@H]1CN(c2ccccc2)C(=O)[C@@H]1CC(=O)Nc1ccc(Br)cc1,·,·,·,·,·,–
O=C1C(=Cc2cccs2)Oc2ccccc21,·,·,·,·,·,–
CC1Cc2cc(S(=O)(=O)NCc3ccc(N(C)C)cc3)ccc2N1C(=O)C1CCC1 (stereo not given),·,·,·,·,–,–
COc1ccc(-c2noc(-c3cccc(OC)c3OC)n2)cc1,·,·,·,·,–,–
Cc1cccc(N2CCN(S(=O)(=O)c3cc(C(=O)Nc4ccc(Oc5ccccc5)cc4)ccc3F)CC2)c1C,·,·,·,·,–,–
Cc1cc(=O)oc2cc(OCCc3ccccc3)ccc12,–,–,42,83,–,–
c1cc(CSc2nnc(-c3ccc4c(c3)OCO4)o2)ccn1,–,–,44,88,?,–
CCN(C(=O)COC(=O)c1cccnc1Nc1ccccc1F)C1CCS(=O)(=O)C1 (stereo not given),–,?,62,54,–,–
Cc1ccc(C(=O)Nc2cccc3cccnc23)cc1Br,·,·,·,·,·,–
COc1ccc(-c2noc(CSc3nc4ccccc4[nH]3)n2)cc1,·,·,·,·,–,–
COc1ccc(C2=CSC3=NNC4(CCCCC4)NN23)cc1,–,–,35,102,–,–
CCC(=O)OCCNc1cc(Sc2nc3ccccc3[nH]2)c2nonc2c1[N+](=O)[O-],?,–,–,–,0.562µM,–
CCC(=O)Nc1cccc(C(=O)OCC(=O)c2ccccc2Cl)c1,–,–,31,74,–,–
C[C@]12CCC(=O)C[C@@H]1CC[C@@H]1[C@@H]2CC[C@]2(C)[C@@H](C(=O)COC(=O)CCC(=O)O)CC[C@@H]12,–,–,–,–,–,–
CCOC(=O)c1csc(NC(=O)c2ccc(S(=O)(=O)N(C)C)cc2)n1,–,–,–,–,–,–
O=c1cc(-c2ccccc2)oc2ccc(Br)cc12,·,·,·,·,·,–
